Experimental data published in paper PMC7819943, “Rice protein-binding microarrays: a tool to detect cis-acting elements near promoter regions in rice”.
Over roughly 68,000 sequences, “fluorescence intensity (a.u.)” has its median near 9,100; the highest 2% begin near 16,000. This is one part of a sample in which the highest values are shown more often than they occur.

Each sequence was assayed against OsWRKY34 (Oryza sativa, UniProt Q0JBA9 1-250) (assay: protein-binding microarray (RPBM); PBS, 2% BSA, 51.3 ng/ul salmon testes DNA, 50 uM zinc acetate, 200 nM TF, 25 C, 1 h; high values mean tight binding). Settings: protein: recombinant; tags: N-terminal polyhistidine and DsRed monomer fusion (pET32a); label: CyDye5-dUTP incorporated in the synthesized complementary strand; 3' TTTTT single-stranded linker to array surface; dsDNA, one strand shown.
Chain of OsWRKY34 (Q0JBA9 entry or part of it): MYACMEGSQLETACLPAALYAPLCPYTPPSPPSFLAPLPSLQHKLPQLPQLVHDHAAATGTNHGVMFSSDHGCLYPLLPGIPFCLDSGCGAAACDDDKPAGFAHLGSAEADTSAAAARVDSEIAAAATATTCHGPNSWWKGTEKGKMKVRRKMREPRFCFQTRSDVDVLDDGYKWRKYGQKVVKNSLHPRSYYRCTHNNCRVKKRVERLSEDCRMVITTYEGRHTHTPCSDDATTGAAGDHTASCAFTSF
Method in brief: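 An Axon 4000B scanner gave the binding signal as per-feature fluorescence intensity in arbitrary units. This followed washing of a custom Agilent array that had been incubated for 1 h at 25 °C with 200 nM protein in PBS, 2% BSA, salmon testes DNA and 50 µM zinc acetate. The proteins were transcription factors fused at the N-terminus to polyhistidine and DsRed, expressed in E. coli BL21-CodonPlus and purified on Ni–NTA.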
“CACCGCCGAACGCACGATTTCTTCCCGACGCTGTCACTTGCGGAGTCACCTAGTGCAG” was tested, and the binding signal was 8190 fluorescence intensity (a.u.). For “TTCTTTCCTTACGATTTTTGCTCCTGCTCTAGTTCTTGTTCGGAGTCACCTAGTGCAG”, the binding signal was 8140 fluorescence intensity (a.u.). With “GATCAAACGTTGGTTAAAAAGTCAACGGCGTCATACATTACGGAGTCACCTAGTGCAG” the binding signal was 10700 fluorescence intensity (a.u.). In the case of “CCCACCTCGCCTTTCGATTGCGCGATCACCCACCTTTATACGGAGTCACCTAGTGCAG”, the binding signal is reported as 10000 fluorescence intensity (a.u.). With “AATCGCTTTCTCTCTCTTCTTCCTTGCTCTCTCATACAACCGGAGTCACCTAGTGCAG” the binding signal was 10200 fluorescence intensity (a.u.). In the case of “TGTGCCAGTTGTTAGTCATGATCTTCCTGATGTGTCATCCCGGAGTCACCTAGTGCAG”, the binding signal is reported as 8080 fluorescence intensity (a.u.). With “GCCGGCCTGGGAGGCCGAAGGTTGGGGATGACAGGTGGGGCGGAGTCACCTAGTGCAG” the binding signal was 8920 fluorescence intensity (a.u.). With “ATGCCGTTGACTTTTTAAAATATATTTGACCATTTCCTATCGGAGTCACCTAGTGCAG” the binding signal was 21700 fluorescence intensity (a.u.). In the case of “TCCCTAAATATTTGACGCCGTTGACTTTTTTAAACATGTTCGGAGTCACCTAGTGCAG”, the binding signal is reported as 26400 fluorescence intensity (a.u.). “TGAAGCATGTGGTGGGCATTTTCGTCTTTCTCGAATTCATCGGAGTCACCTAGTGCAG” was tested, and the binding signal was 9980 fluorescence intensity (a.u.). “TAGAATTACATCTGATATACCGGTCTTACGCTCTTAGATTCGGAGTCACCTAGTGCAG” was tested, and the binding signal was 8860 fluorescence intensity (a.u.). In the case of “TGGTGGCGTCTGTATTGGGTTTCTTTCTCCAAGTTATATTCGGAGTCACCTAGTGCAG”, the binding signal is reported as 9710 fluorescence intensity (a.u.). With “CCCATCATGTGACTTCCATCCTTGTTCCTAGCTGCATGCACGGAGTCACCTAGTGCAG” the binding signal was 9270 fluorescence intensity (a.u.). “TTGATTCCGTGTCGCATATCTGTCTTAATTTCGTGGAAGGCGGAGTCACCTAGTGCAG” was tested, and the binding signal was 9570 fluorescence intensity (a.u.). “ATCTCTCTCATATTCCTTCGATCTGCAGCTTGTACGTTGGCGGAGTCACCTAGTGCAG” was tested, and the binding signal was 14500 fluorescence intensity (a.u.). “ACTCGCGATATGCTTGTAACTTGGTTTGGTATTCCATTCTCGGAGTCACCTAGTGCAG” was tested, and the binding signal was 9670 fluorescence intensity (a.u.). “TGTATAGTTTAGGGGTGAAGATTTCTGGTTTTGTGGTTAACGGAGTCACCTAGTGCAG” was tested, and the binding signal was 11500 fluorescence intensity (a.u.). For “CTCCTCTCGCCGCCGCCGCCACCGCCACCGCCGCCGCTCCCGGAGTCACCTAGTGCAG”, the binding signal was 10100 fluorescence intensity (a.u.). “CACACACACCCTGTCGAGCGAATATGCATGTCTTCTCAAGCGGAGTCACCTAGTGCAG” was tested, and the binding signal was 8960 fluorescence intensity (a.u.). For “GTAACCCTAATTTCAGAAACTAAACACAGTCACGTAAGAACGGAGTCACCTAGTGCAG”, the binding signal was 65500 fluorescence intensity (a.u.). In the case of “TCCTTCCCTAAATGTTTGACGCCGTTGACTTTTTTAAACACGGAGTCACCTAGTGCAG”, the binding signal is reported as 16600 fluorescence intensity (a.u.). In the case of “TTCATATTTTCACCGTTTGGGTAGAGTGGTGGTGGGGTGTCGGAGTCACCTAGTGCAG”, the binding signal is reported as 10400 fluorescence intensity (a.u.). “TTATGGTTGTTTTCTTCGGTTCTTTGTTTTTTTAAAAAAACGGAGTCACCTAGTGCAG” was tested, and the binding signal was 11600 fluorescence intensity (a.u.). In the case of “TGAAGAGGTGAGTGTTTTAGGGTTTTGGTTGGGGTTTTGACGGAGTCACCTAGTGCAG”, the binding signal is reported as 14600 fluorescence intensity (a.u.). “ATTGGGTTGATATTATATTGGCAGGGCCAGAAAGTTTTACCGGAGTCACCTAGTGCAG” was tested, and the binding signal was 8580 fluorescence intensity (a.u.). In the case of “TAGCTCCAGTATTAATTTCTTTCCATCCTCCATTTTCTTGCGGAGTCACCTAGTGCAG”, the binding signal is reported as 9120 fluorescence intensity (a.u.). With “GCAGCTGATCGATCTGGTTTCTGCTTTGCTGCAACTCACTCGGAGTCACCTAGTGCAG” the binding signal was 8870 fluorescence intensity (a.u.). For “AAATTTTGACTCCTTCAGTTAATGATTTTCGTATACAAATCGGAGTCACCTAGTGCAG”, the binding signal was 8180 fluorescence intensity (a.u.). For “GACTCTTGCGATTCCCTCTGTTGAACTTGTTCGTTCTCCTCGGAGTCACCTAGTGCAG”, the binding signal was 10600 fluorescence intensity (a.u.). “GTCATTTATTTTTACCAACGTTTGACTATTCGTCTTATTTCGGAGTCACCTAGTGCAG” was tested, and the binding signal was 9430 fluorescence intensity (a.u.). “ATATTTGACGCCGTTGACTTTTTTAAACATATTTAACTGTCGGAGTCACCTAGTGCAG” was tested, and the binding signal was 14600 fluorescence intensity (a.u.). In the case of “TTAACTCGACAGTTTGTGTGTGATTTCAGTACTACCACGACGGAGTCACCTAGTGCAG”, the binding signal is reported as 10400 fluorescence intensity (a.u.). “AGTTTCAGAACTCACCTCTTTATTAATACATTTAGTTGTTCGGAGTCACCTAGTGCAG” was tested, and the binding signal was 8850 fluorescence intensity (a.u.). For “CGCCGCCTCCGCTCCACTCTCCTCGCCGTCGCCGGTCCTCCGGAGTCACCTAGTGCAG”, the binding signal was 11500 fluorescence intensity (a.u.). For “GGGTGACGGGAGCAGCGGCGCGCGGGTGGTGGGGCTTGGACGGAGTCACCTAGTGCAG”, the binding signal was 10700 fluorescence intensity (a.u.). For “CCCTGGTTTCCGTGTCCAATGTTTGACCGTCCGTCTTATTCGGAGTCACCTAGTGCAG”, the binding signal was 10200 fluorescence intensity (a.u.). In the case of “CGTCGAACGTCCACTACCATCCTCTTGTTAATCCCGCAAACGGAGTCACCTAGTGCAG”, the binding signal is reported as 8060 fluorescence intensity (a.u.). In the case of “AAACGAATAGTCAAACGTTGATCGAAAAGTCAACGGCGTCCGGAGTCACCTAGTGCAG”, the binding signal is reported as 19300 fluorescence intensity (a.u.). For “TGTGGGTTGGAGGGAGGAGGGGATTGAAGGGTTGTTAATTCGGAGTCACCTAGTGCAG”, the binding signal was 14900 fluorescence intensity (a.u.). “ACCATCTTTTAAATCAGACCTCTCACCAATTTTGATATTTCGGAGTCACCTAGTGCAG” was tested, and the binding signal was 8230 fluorescence intensity (a.u.). With “ATGCTTGCTTGCCTGCCTTATCTGCGTCTTGAATTGCATCCGGAGTCACCTAGTGCAG” the binding signal was 10100 fluorescence intensity (a.u.). In the case of “TTCGCCGTGTTACTGTAGCTCAAATCTCTAGCTTCCCCAACGGAGTCACCTAGTGCAG”, the binding signal is reported as 9240 fluorescence intensity (a.u.). In the case of “ATCTAGCCTATCGCTCTTGTGTTCTCGGTGTGTACTTGGTCGGAGTCACCTAGTGCAG”, the binding signal is reported as 16600 fluorescence intensity (a.u.). In the case of “GTTGTTCTTGGCGGCTAGGTCGTGGGGTTTTCTTGTTTCGCGGAGTCACCTAGTGCAG”, the binding signal is reported as 22800 fluorescence intensity (a.u.). With “CTTTGTTGTTTTCTTCTGTTAGTGTCTGTATTATTCATTACGGAGTCACCTAGTGCAG” the binding signal was 9880 fluorescence intensity (a.u.). For “TGTGCCCGCTGCGCCAAGGGCTACGCCGTCCAGTCCGACTCGGAGTCACCTAGTGCAG”, the binding signal was 48500 fluorescence intensity (a.u.). “CGGTAGGCGTACGTGGAGACCGGTGGAATTCGTCAAAACCCGGAGTCACCTAGTGCAG” was tested, and the binding signal was 55000 fluorescence intensity (a.u.). For “CCCGTGTCTTGTGTGTTTCCATTCTCGCGAACCTTCCACACGGAGTCACCTAGTGCAG”, the binding signal was 9910 ± 264 fluorescence intensity (a.u.). “AATGTTTGACGCCGTTGACTTTTTTAAACATGTTTGACCACGGAGTCACCTAGTGCAG” was tested, and the binding signal was 42500 fluorescence intensity (a.u.). For “TTCCTTTTTTTACGTGGCAACAGTTAGGGGTGGGCATTCGCGGAGTCACCTAGTGCAG”, the binding signal was 18400 fluorescence intensity (a.u.). With “TCGTTTGATGCGATTTCGGCGGCGATCACCACCACCACCACGGAGTCACCTAGTGCAG” the binding signal was 8160 fluorescence intensity (a.u.). With “CCCATTCTTTCACTTTTGACCTTTTTTTATCATTTTGTTTCGGAGTCACCTAGTGCAG” the binding signal was 9510 fluorescence intensity (a.u.). In the case of “TTTTTGGGTTGGGTTGGGGACGCGCTGTTTCGACGTGGGGCGGAGTCACCTAGTGCAG”, the binding signal is reported as 19000 fluorescence intensity (a.u.). With “CTGTTGACTATCCATGCCATTTTTACCGATTAGTCTATCTCGGAGTCACCTAGTGCAG” the binding signal was 13800 fluorescence intensity (a.u.).
